Most compounds without a hit are left out; they make up all but 31% or so of the library.
CYP2C9 activ – activators of human CYP2C9; P11712; recombinant CYP2C9, luciferin-H conversion, luminescence; stronger effect = higher value; factor 1 = untreated enzyme, 0 = blocked; activation factor at 5 µM; 1.4% of 96,000 active; AID 1024;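 active means activation factor of 2 or more for CYP2C9 at a 5 µM dose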
CYP2C19 inh – blocks human cytochrome P450 2C19; inhibition, % at 5 µM; CYP2C19 Supersomes, luciferin-H EGE luminescence, 30 min; 21% of 96,000 active; P33261;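 active means CYP2C19 inhibition above a set limit at 5 µM in the primary screen, cut at about 50% in these data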
Target sequence (P33261 whole entry, looked up): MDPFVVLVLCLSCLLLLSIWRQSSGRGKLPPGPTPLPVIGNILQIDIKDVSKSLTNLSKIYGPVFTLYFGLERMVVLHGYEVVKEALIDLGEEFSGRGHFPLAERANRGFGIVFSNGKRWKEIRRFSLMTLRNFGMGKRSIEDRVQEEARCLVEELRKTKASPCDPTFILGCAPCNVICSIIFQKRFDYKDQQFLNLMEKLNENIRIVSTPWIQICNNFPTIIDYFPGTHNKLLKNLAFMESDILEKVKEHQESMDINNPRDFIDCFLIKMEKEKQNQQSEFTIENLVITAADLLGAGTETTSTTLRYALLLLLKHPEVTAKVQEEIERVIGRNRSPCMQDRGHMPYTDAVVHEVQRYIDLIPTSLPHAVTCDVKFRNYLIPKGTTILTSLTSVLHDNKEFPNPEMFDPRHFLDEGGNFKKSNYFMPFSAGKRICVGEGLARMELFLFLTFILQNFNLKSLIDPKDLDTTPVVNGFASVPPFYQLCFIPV
CYP2C9 inh – human CYP2C9 inhibition; CYP2C9 Supersomes, luciferin-H conversion, luminescence; inhibition, % at 5 µM; AID 777; 20% of 96,000 active; P11712;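 active means blocking of liver enzyme CYP2C9 beyond about 50% at 5 µM, limit read from the data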
CYP2C19 activ – cytochrome P450 2C19 (human) activation; recombinant CYP2C19, luciferin-H EGE luminescence; stronger effect = higher value; 0 = fully inhibited enzyme, 1 = untreated enzyme; activation factor at 5 µM; AID 1025; 96,000 tested, under 10 active;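 active means activation factor of at least 2 at 5 µM in the primary screen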
Large screens that a line does not name were inactive.

Cc1ccc(OC(=O)CCC(=O)N2CCc3ccccc32)cc1	none
O=C(Nc1nc2ccccc2n1Cc1ccccc1)c1ccc(COc2ccccc2[N+](=O)[O-])o1	none
Cc1ccc(Cl)c(OCC(=O)Nc2ccc3c(c2)OCCO3)c1	none
Cn1c(Cn2nnc3ccccc32)nnc1SCC(=O)c1ccc(F)cc1	none
c1nnn(C23CC4CC(CC(C4)C2)C3)n1	none
O=C(Nc1sc2c(c1C(=O)O)CCC2)c1cccs1	CYP2C19 inh 84.8, CYP2C9 inh 69.7
CCC(C)[C@@H](NC(=O)OC(C)(C)C)c1nnc(S(=O)(=O)Cc2cccc(C)c2)o1 (some centres not stated)	none
CC1(C)Cc2ccccc2-c2nc(NCCCO)n(-c3ccccc3)c(=O)c21	none
O=c1c2ccccc2oc2nc(-c3ccco3)n(CCc3ccccc3)c(=O)c12	none
CCOc1ccccc1C1C(C#N)=C(N)Nc2onc(-c3ccccc3)c21 (configuration not stated)	none
Cc1cc(C)cc(N(CC(=O)NCc2ccco2)S(=O)(=O)c2c(C)noc2C)c1	CYP2C19 inh 82, CYP2C9 inh 67
CC1(C)CC2(CC(c3cccs3)c3cc(Cl)c(O)cc3O2)NC(=S)N1 (configuration not stated)	none
CCCNC(=O)c1ccc(SC)cc1OC	none
CCOc1cccc(OCCOCCn2cnc3ccccc3c2=O)c1	CYP2C19 inh 94, CYP2C9 inh 86
CCOc1ccc(OCC)c(NC(=O)C2CCCN(S(=O)(=O)c3c(C)noc3C)C2)c1 (configuration not stated)	none
CSc1ccc(-c2nc3cnccn3c2Nc2ccc3c(c2)OCO3)cc1	CYP2C19 inh 96, CYP2C9 inh 88
Cc1ccc(C(=O)NCC(=O)N2CCN(c3ncccn3)CC2)s1	CYP2C9 inh 72
COc1ccc(Nc2nc(Nc3ccc(OC)cc3)nc(SC3=NCCS3)n2)cc1	CYP2C19 inh 59, CYP2C9 inh 64
COC(=O)C(/C=N/OCc1ccc([N+](=O)[O-])cc1)NC(=O)c1cccc(Cl)c1 (configuration not stated)	CYP2C19 inh 79, CYP2C9 inh 61
CCOC(=O)c1ccccc1NC(=O)c1cccc2c1C(=O)N(C1CCN(C(=O)OCC)CC1)C2	CYP2C9 inh 96
CC(C)C1Cc2c(sc3c2c(=O)n(Cc2ccccc2)c2nncn32)CO1 (configuration not stated)	none
COc1cccc(NC(=O)Cn2cnc3sc(C)c(S(=O)(=O)N4CCCCC4)c3c2=O)c1	CYP2C9 inh 65.6
CCC(C)C(NC(=O)OC(C)(C)C)C(=O)NC(C(=O)N1CCCC1C(N)=O)C(C)CC (configuration not stated)	none
Cc1onc(-c2c(F)cccc2Cl)c1C(=O)Nc1sc2c(c1C(N)=O)CCC2	CYP2C9 inh 74
Cc1ncc(S(=O)(=O)c2ccccc2)c(-c2ccc(Cl)cc2Cl)n1	CYP2C19 inh 73
CCN(CC(=O)NC)S(=O)(=O)c1ccc(Br)cc1	CYP2C19 inh 52.3
O=C(CN1C(=O)CNC1=O)Nc1cccc(C(F)(F)F)c1	none
C=C(C)CSC1=C(C#N)C(c2ccsc2)CC(=O)N1 (configuration not stated)	none
Cc1onc(-c2c(F)cccc2Cl)c1C(=O)Nc1nnc(-c2ccccc2)s1	none
c1ccc(C(c2ccccc2)N2CCN(c3ccc4ccccc4n3)CC2)cc1	none
O=C(c1cc(-c2cccs2)nc2ccccc12)N1CCN(S(=O)(=O)c2cccc(F)c2)CC1	CYP2C9 inh 69
N#CCSc1nnc(Cc2ccc3c(c2)OCO3)o1	none
CCOc1ccccc1CN(CCc1ccc2c(c1)OCO2)Cc1ccccn1	CYP2C19 inh 98, CYP2C9 inh 58
CN(C(=O)CSc1nc(-c2ccc(F)cc2)cs1)C1CCS(=O)(=O)C1 (configuration not stated)	CYP2C9 activ 3.6
CC(C)(c1ccccc1)c1ccc(OCCn2cnc3ccccc3c2=O)cc1	none
CCC(CC)C(=O)NCc1ccccc1Cl	CYP2C9 inh 67
CC(OC(=O)C1CCN(S(=O)(=O)c2ccccc2)CC1)C(=O)Nc1ncc(Cl)cc1Cl (configuration not stated)	CYP2C19 inh 75, CYP2C9 inh 93
Cc1[nH]c2c(C)cccc2c1CCNC(=O)c1ccc2c(c1[N+](=O)[O-])C(=O)c1ccccc1C2=O	CYP2C19 inh 61, CYP2C9 inh 77
Cc1cc(C)c(NC(=O)c2ccc(S(=O)(=O)N3CCOCC3)cc2)c(C)c1	none
O=C1c2ccccc2NC(c2ccco2)N1O (configuration not stated)	none
CCn1c(SCC(=O)c2[nH]c(C)c(C(C)=O)c2C)nnc1-c1cccs1	CYP2C19 inh 64
O=C(c1cn(-c2ccccc2)nc1-c1ccc(Cl)s1)N1CCOCC1	none
CCOc1ccc(C)cc1S(=O)(=O)n1ccnc1	CYP2C9 inh 61
CC(=O)Nc1ccc(NC(=O)CSc2nnc(-c3ccccc3)n2Cc2ccc3c(c2)OCO3)cc1	none
COc1ccc(C(C(=O)NC(C)(C)C)N(C(=O)CNC(=O)c2cccs2)c2ccc(C)cc2)cc1OC (configuration not stated)	none
Cc1ccc2oc(-c3cccc(NC(=O)c4ccc(Br)o4)c3)nc2c1	CYP2C9 inh 53
CC(=O)NC1CC(C)(C)N(OC(C)=O)C(C)(C)C1	none
COc1cccc(NC(=O)Cc2cn(C)c3ccccc23)c1	CYP2C9 activ 3.8
O=S(=O)(N/N=C/c1c(F)cccc1Cl)c1ccccc1	CYP2C19 inh 66
COCCNc1nnc(SCC(=O)c2ccc3c(c2)OCO3)s1	CYP2C19 inh 53.4
CC1=C(C(=O)OC2CCCCCCC2)C(c2ccc(O)cc2)NC(=O)N1 (configuration not stated)	CYP2C19 inh 82, CYP2C9 inh 92
Cc1cccc(OCCCC(=O)N2CCCc3ccccc32)c1C	CYP2C19 inh 83
CCOc1ccccc1NC(=O)CN1CCC(NC(=O)c2ccccc2)CC1	CYP2C19 inh 95
COc1cccc(-c2nc(NC(C)C)c3ccccc3n2)c1O	none
CN(C)c1ccc(/C=N/NC(=O)CN(c2ccccc2Cl)S(C)(=O)=O)cc1Br	none
O=C(/C=C/c1cccnc1)c1ccc(NC(=O)c2cccc(Br)c2)cc1	CYP2C9 inh 70.3
CS(=O)(=O)N(CC(=O)N/N=C/c1cccc2c1OCCO2)c1ccccc1Br	none

Screens deposited in PubChem BioAssay by Sanford-Burnham Center for Chemical Genomics.
